# Compounds with a hit are over-represented: about 21% of the library has one in this group of screens.
# Shiga toxin inh: inhibitors of Shiga toxin in Vero cells; Vero cells, Shiga toxin protein synthesis inhibition reporter; inhibition, % at 38.7 µM; hit rate 9.2% among 290,000; AID 2315; in the data active = inhibition mostly above about 28%, no sharp cut-off; inactive = mostly below about 43%; also: 0% is about no effect
# HCV inh: HCV inhibition; Huh7.5.1 HCVcc-Cre infection, luciferase reporter, 44 h; Potency, µM (series often up to 41.8 µM), for the others: at the top dose activity change, negative = inhibition, actives largely listed as inhibitors; hit rate 3.4% among 340,000; AID 651820; also: potency is read from the fitted curve at half-maximal effect; % is scaled to controls: 0 for no effect and ±100 for the full control effect
#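 A cell-based infection assay in which seeded cells (1,000 per well) receive test compound after 4 h, are inoculated with HCVcc-Cre at approximately 0.5 moi, and are incubated 44 h before luminescence detection.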
# CHX counter: counter-screen for Shiga toxin inhibitors: cycloheximide protein synthesis inhibition | cell reporter, cycloheximide protein synthesis inhibition counterscreen | max response, % | hit rate 12% among 300,000; in the data active = max response mostly above about 13%, no sharp cut-off; inactive = mostly below about 14%; also: read at 38.3 µM for the half of the compounds with a filed dose; 0% is about no effect
# Pf growth 48h: inhibits P. falciparum growth in the first generation, 48 h | hit rate 5.9% among 310,000 | Potency, µM (titrated, usually from 28.7 µM), inactives show at the highest dose activity change, negative = inhibition, hits mostly inhibitors | P. falciparum luciferase growth in erythrocytes, 48 h; also: potency is read from the fitted curve at half-maximal effect; % is scaled to controls: 0 for no effect and ±100 for the full control effect
#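 Here the parasites carry a stable luciferase gene and grow inside erythrocytes in Albumax-based RPMI medium with compound for one erythrocytic cycle. Activity is scored as loss of luminescent signal.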
# AMA1 RON2 block: inhibitors of Plasmodium falciparum AMA1-RON2 interaction | AID 720542 | hit rate 0.2% among 360,000 | Potency, µM (highest dose often 58.2 µM), for inactives: top-dose activity change, negative = inhibition, actives largely listed as inhibitors | AlphaScreen AMA1-biotinylated RON2 peptide binding;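 also: potency is read from the fitted curve at half-maximal effect; 0% = vehicle wells and -100% = peptide control; nearly all actives have a fitted effect of over 45% in size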
#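 AMA1 (3D7) with his tag at 25 nM final met compounds first, then biotinylated RON2 peptide at 25 nM; detection used donor plus acceptor beads, 10 µg/mL apiece, read by AlphaScreen after 30 min at room temperature.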
# Pf growth 96h: inhibits malaria parasite growth, 96 h | P. falciparum luciferase reporter growth, 96 h | Potency, µM (highest dose often 28.7 µM), inactives show top-dose activity change, negative = inhibition, most hits filed as inhibitors | hit rate 6.9% among 320,000 | AID 504834; also: potency is read from the fitted curve at half-maximal effect; % is scaled to controls: 0 for no effect and ±100 for the full control effect
#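 Luminescence readout: decreased luciferase signal marks inhibited growth of reporter-expressing P. falciparum in infected red cells (2% hematocrit, 0.05% parasitemia final), exposed to compound two generations (96 h, 37 C, 5% CO2).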
# * marks the source's active call; other numbers are inactive results; ? = inconclusive; · = not tested or not shown; + = active, no number; [ ] = remark or other dose. Unless noted, calls follow the shape of the dose curve; as a rule, active = well fitted curve in the direction sought with a large enough effect; inconclusive = small, poorly fitted or top-dose-only effect, or another doubt; inactive = no such curve, though single readings can be large; an effect the other way counts as inactive or inconclusive.
SMILES,Shiga toxin inh,HCV inh,CHX counter,Pf growth 48h,AMA1 RON2 block,Pf growth 96h
CCOC(=O)c1ccccc1NC(=O)CN(c1ccccc1OCC)S(C)(=O)=O,-6,18%,-3,9.3µM*,-7%,11%
Cc1nc2cc(Cl)ccc2c(=O)n1Cc1ccncc1,-12,13%,-2,·,-2%,13%
O=C(O)c1[nH]c2ccccc2c1-c1ccccc1,-7,37%,13,·,15%,10%
CN(C1CCCCC1)S(=O)(=O)c1ccc(NC(=O)CCC(=O)O)cc1,-4,24%,-4,-3%,2%,?
CCOc1cccc(/C=C(/C#N)c2nc3ccccc3[nH]2)c1OCC(=O)O,·,5%,22*,4%,0%,?
N[C@H](Cc1c[nH]c2ccccc12)C(=O)O,·,·,·,4%,·,1.5µM*
O=S(=O)(c1ccc(S(=O)(=O)N2CCC(O)CC2)cc1)N1CCCC1,-3,19%,-4,3%,-5%,13%
COc1ccc(CCNC(=O)c2ccccc2)cc1,117*,-2%,28*,19%,2%,?
COc1cc(O)c(CCO)c2c1C(=O)C[C@@H](C)O2,-4,?,1,7%,9%,1.9µM*
Cc1ccc(C(=O)NCCc2nnc3ccc(SCC(=O)Nc4nnc(C)s4)nn23)cc1,·,·,·,·,0%,·
COc1ccc(C2C(C(C)=O)=C(C)N=c3s/c(=C\c4ccco4)c(=O)n32)c(OC)c1 (configuration not stated),19,-22%,-4,?,?,-5%
O=C(N/N=C/c1ccccc1F)c1cccc2ccccc12,40*,-7%,21,82%,-7%,0%
CC(=O)c1ccc(OCCCC(=O)OCC(=O)N2CCN(c3ccccc3)CC2)cc1,-7,12%,-2,·,1%,9.3µM*
CCCN1C(=O)c2ccc(C(=O)Nc3cc(C)ccc3O)cc2C1=O,139*,15%,56*,-9%,3%,-21%
CC(=O)Nc1cccc(NS(=O)(=O)c2ccc3c(c2)CCC(=O)N3)c1,·,·,·,·,-1%,·
O=C(N/N=C/c1cc([N+](=O)[O-])ccc1Cl)c1cc(-c2ccccc2)nc2ccccc12,-11,-5%,1,?,3%,?
CC(C)(C)NC(=O)c1cccc(NC(=O)c2ccco2)c1,41,-20%,13,13%,-5%,-4%
COc1cccc(CCN2CCC(CNS(=O)(=O)c3cc(-c4cc(C)no4)ccc3C)CC2)c1,25,13µM*,-4,?,-17%,?
O=C(NCC1COc2ccccc2O1)c1ccc(Cl)c(S(=O)(=O)N2CCCC2)c1 (configuration not stated),·,?,·,9.3µM*,6%,9.3µM*
S=c1[nH]nc(COc2ccc3ccccc3c2)o1,43*,12%,15,45%,35%,9.3µM*
CCN1C(=O)N[C@@H](c2ccccc2)[C@@H](C(=O)OC)[C@H]1C,·,27%,·,·,1%,·
Cc1noc(NS(=O)(=O)c2ccc(NC(=O)c3cc(F)c(F)c(F)c3F)cc2)c1C,·,32%,·,-2%,-5%,6%
COC(=O)c1sc2nc(SCc3ccccc3C)n(N)c(=O)c2c1C,-8,?,-2,-5%,5%,?
COc1cc(C2C3=C(CCCC3=O)Nc3[nH]n(-c4ccccc4)c(=O)c32)ccc1O (configuration not stated),7,?,-3,5.2µM*,-21%,?
C=CCNc1nc2cc(-c3ccccc3C)sc2c(=O)n1C,·,·,·,·,2%,·
SMILES,Shiga toxin inh,HCV inh,CHX counter,Pf growth 48h,AMA1 RON2 block,Pf growth 96h
C/C(CCC(=O)OC[C@H]1O[C@H](C#Cc2ccccc2)C=C[C@@H]1Oc1ccc(C)cc1)=N\O[C@@H](C)CN1CCCCc2nc(C)c(C)cc21,50,0%[8.37 µM],-1,15µM*,·,4.1µM*
O=C(CCCN1C(=O)/C(=C\c2ccccc2)SC1=S)Nc1ccc(O)cc1,3,?,26*,?,-25%,3%
CCCCn1c(N)c(N(CC(C)C)C(=O)C2CC(=O)N(Cc3ccccc3)C2)c(=O)[nH]c1=O (configuration not stated),·,?,·,?,-1%,8%
Cc1oc(-c2cccs2)nc1CN1CCN(Cc2ccc(F)c(F)c2)C(CCO)C1 (configuration not stated),-10,5%,-3,?,-2%,?
C[n+]1ccn(CC(=O)c2cccs2)c1,-7,14%,-1,-17%,3%,?
O=C(Oc1cccccc1=O)c1ccccc1,6,-5%,-1,?,9%,15µM*
Cc1ccc(C)c2c1c1ccccc1n2C,42,?,20*,38%,-5%,8%
Fc1ccc2nc(Nc3nc4c(F)cc(F)cc4s3)sc2c1,39,1%,4,0%,65%,10µM*
COc1ccc(N2CCn3c2nc2c3c(=O)n(CCCc3ccccc3)c(=O)n2C)c(OC)c1,10,14µM*,-3,?,12%,?
Cc1cccc(NC(=S)NC(NC(=O)c2ccco2)C(Cl)(Cl)Cl)c1 (configuration not stated),-13,1%,5,13µM*,-14%,·
O=C(O)CSC1CC(=O)N(c2ccc(Br)cc2)C1=O (configuration not stated),-10,15%,1,-8%,-2%,-3%
COc1ccc(-c2nnn(CC(=O)N3CCOCC3)n2)cc1,-7,·,-2,·,6%,23%
CCn1c(COc2ccc(C)cc2)nnc1SCc1nc2ccccc2[nH]1,28,14µM*,1,?,3%,?
CC(=O)Nc1ccc(NC(=O)c2ccc(NC(=O)c3ccccc3)cc2)cc1,-18,5%,19,9%,6%,?
Cc1cc(N2CCC(C)CC2)nc(SCC(=O)c2ccccc2)n1,29*,?,13*,?,-4%,?
CC(=O)N1CCN(C(=O)c2ccc(NS(=O)(=O)c3ccc4[nH]c(=O)[nH]c4c3)cc2)CC1,·,1%,·,-4%,9%,0%
Cc1nc(Nc2nc3ccccc3o2)nc2c1CCC2,49,2%,30*,-11%,57%,76%
Nc1nc(N)c2sc3nc4c(cc3c2n1)CCC4,52,9%,25*,57%,-4%,·
COc1ccc(C(=O)NCCCn2cccn2)cc1OC1CCN(C(C)=O)CC1,-3,-1%,8,30%,3%,?
CC(Sc1nnc(COc2ccc(Cl)cc2)n1Cc1ccco1)C(=O)N1CCNC1=O (configuration not stated),·,-1%,·,?,-18%,8.3µM*
CCOc1ccc2[nH]c3c(NCCN(C)C)ncnc3c2c1,10,·,-7,2.3µM*,·,2.1µM*
CCCCCc1ccc2cc(C#N)ccc2n1,·,·,·,·,15%,·
CCOC(=O)C1=NN(C(=O)c2ccccc2)C(O)(c2ccc(C)cc2)C1 (configuration not stated),89*,23%,45*,5%,84%,-1%
